# Test results: PubChem BioAssay
# Several values for one entry are separate records, joined by “and”; a condition that tells them apart may be missing. Equal entries are not always repeated. Activity calls are given as the source filed them.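 The calls were made as follows, unless noted: active = compounds whose cell count with miR-34 switched on is under 0.7 times the count with it off; inactive = the rest.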
# Assays:
# [1] = compounds altering viability of human ES cells (AID 493140; call rule not given here;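 also: cells exposed to compounds for four days before counting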); conditions: human embryonic stem cell survival screen; stronger effect = higher value
# [2] = P. berghei load reduction in hepatocytes – cell-based, HepG2, luciferase luminescence, HepG2 viability, primary screen (AID 624349; in the data active = parasite load remaining mostly below about 12%, no sharp cut-off; inactive = mostly above about 10%;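 also: 100% = mean of DMSO negative control wells on the same plate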); conditions: P. berghei liver stage in HepG2, luciferase luminescence, concentration not given here; parasite load remaining: stronger effect = lower value; viability: measured here: HepG2 viability without parasites
# [3] = Wnt pathway potentiators raising nuclear beta-catenin – imaging, WNT3A-conditioned medium, mouse C2C12, NPC library, primary screen (AID 1117326; in the data active = nuclear beta-catenin stimulation mostly above about 4.2%, no sharp cut-off; inactive = mostly below about 10%); conditions: stronger effect = higher value
# [4] = stimulators of insulin release from INS-1E, primary screen, cell-based, 5 mM glucose, NPC library (AID 1117329;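 active = compound raises insulin release from rat beta cells at 5 mM glucose, no numeric limit stated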); conditions: rat INS-1E insulin secretion, at 10 µM, stronger effect = higher value
# [5] = growth inhibition of GSK3B-pretreated HCT116 cells – cell-based, CellTiter-Glo, 0.2 to 20 µM (AID 1117336;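 active = compounds lowering colon cancer cell viability after pretreatment blocking the GSK3B kinase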); conditions: HCT116 viability after GSK3B inhibitor, at 20 µM, stronger effect = higher value
# [6] = inhibition of endothelial tube formation, primary screen, imaging, VEGF stimulated, CD31 staining, tube area, NPC library (AID 1117340;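 active = compound that reduces growth-factor-driven endothelial tube area in a mixed cell culture, no cutoff stated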); conditions: VEGF-stimulated ADSC/ECFC co-culture, at 10 µM, stronger effect = higher value
# [7] = GLP1 release stimulators, primary, NCI-H716, NPC library (AID 1117341;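 active = compound raises GLP1 secretion from the human gut endocrine cells, with no numeric limit stated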); conditions: NCI-H716 cells, at 10 µM, stronger effect = higher value
# [8] = HCT116 colon cancer cell growth inhibition, primary screen, CellTiter-Glo luminescence, NPC library (AID 1117342;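 active = compounds that lower survival of HCT116 colon cancer cells in the luminescence readout, no numeric limit stated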); conditions: at 20 µM (top of the series)
# [9] = reduced SW480 viability measured with CellTiter-Glo, NPC library, primary (AID 1117343;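 active = compounds that lower viability of the colon cancer cells in the luminescence readout, with no numeric limit stated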); conditions: CellTiter-Glo luminescence; at 20 µM (top of the series) unless noted
# [10] = NPC library primary testing for decreased DLD-1 cell viability via CellTiter-Glo (AID 1117346;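 active = compounds that lower survival of DLD-1 colon cancer cells in the luminescence readout, no cutoff given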); conditions: DLD-1 viability, CellTiter-Glo luminescence; at 20 µM (top of the series)
# [11] = EMT-state selective cytotoxicity in co-culture – imaging, PC-3E GFP, TEM4-18 mCherry, primary screen (AID 1345086;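 active = compounds killing one labelled cell type while sparing the other, by normalised counts and ratio limits, not self-fluorescent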;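 as to all read-outs here: cells exposed to compound for 72 h before imaging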;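 as to red/green cell ratio (normalised): normalised mesenchymal count divided by normalised epithelial count so high means epithelial killing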); conditions: PC-3E GFP / TEM4-18 mCherry co-culture, imaging cell counts, at 1 µM; for red/green cell ratio (normalised): actives lie on both sides, counts scaled to control wells, 1 = unselective
# [12] = viability loss with induced miR-34 in A549 – imaging, A549 dox-inducible miR-34, nuclei and caspase counts, primary screen (AID 1347080); conditions: A549 miR-34 inducible, Hoechst nuclei count, 48 h
# [13] = MELAS cybrid and Rieske KO viability enhancers – cell-based, MELAS cybrids, Rieske KO mouse fibroblasts, CellTiter-Glo, primary screen (AID 1508586;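 active = mean z-score across replicates of 1.96 or higher in either the MELAS or the Rieske mutant cell line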;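 also: z relative to plate mean and SD of compound and empty wells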); conditions: low glucose
# [14] = molecular target: NAD(+) hydrolase SARM1 (Homo sapiens) (UniProt Q6SZW1); test: blocking NAD cleavage by SARM1 SAM-TIR – cell lysate, NAD-Glo luminescence (AID 1508614;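 active = compound whose remaining NAD level is above about 45 nM, limit read from the data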;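 also: higher remaining NAD means stronger inhibition of SARM1 NADase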); conditions: SAM-TIR HEK293T lysate NADase, at 1 µM, stronger effect = higher value
# NAD(+) hydrolase SARM1 (Homo sapiens), sequence (Q6SZW1 whole entry, looked up): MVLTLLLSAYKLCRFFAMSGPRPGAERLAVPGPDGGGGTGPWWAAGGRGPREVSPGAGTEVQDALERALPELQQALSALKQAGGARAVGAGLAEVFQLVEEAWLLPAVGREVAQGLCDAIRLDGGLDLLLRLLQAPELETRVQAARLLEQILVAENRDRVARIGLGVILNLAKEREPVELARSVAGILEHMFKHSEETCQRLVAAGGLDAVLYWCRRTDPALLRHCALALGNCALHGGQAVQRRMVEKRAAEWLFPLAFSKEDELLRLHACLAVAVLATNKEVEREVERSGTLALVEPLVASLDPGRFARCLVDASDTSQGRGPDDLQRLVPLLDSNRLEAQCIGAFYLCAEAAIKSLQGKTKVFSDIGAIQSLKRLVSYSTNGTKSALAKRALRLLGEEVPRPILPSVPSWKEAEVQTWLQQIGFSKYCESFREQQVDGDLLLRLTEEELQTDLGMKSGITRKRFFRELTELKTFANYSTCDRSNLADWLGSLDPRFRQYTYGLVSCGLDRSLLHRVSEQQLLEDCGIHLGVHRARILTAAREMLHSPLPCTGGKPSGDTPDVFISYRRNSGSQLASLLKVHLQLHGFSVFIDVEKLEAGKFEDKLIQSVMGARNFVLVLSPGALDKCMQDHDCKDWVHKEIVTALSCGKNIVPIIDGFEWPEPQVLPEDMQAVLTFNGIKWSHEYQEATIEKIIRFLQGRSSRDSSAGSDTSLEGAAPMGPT
# [15] = measured here: epithelial PC-3E GFP cell survival
# [16] = measured here: mesenchymal TEM4-18 mCherry cell survival
# [17] = stronger effect = lower value, cell number ratio, induced over uninduced
# [18] = measured here: relative caspase fold change +Dox/-Dox
# [19] = measured here: total cells with miR-34 induction, stronger effect = lower value
# [20] = measured here: total cells without miR-34 induction
# [21] = MELAS cybrid survival, CellTiter-Glo 48 h, stronger effect = higher value
# [22] = Rieske KO mouse fibroblast survival, CellTiter-Glo 72 h
smiles,measurement,setting,value
CCCNC(C)(C)COC(=O)c1ccccc1,survival,[1],15.2 (inactive)
same,parasite load remaining,[2],69.3% (inactive)
same,viability,[2],69.4%
same,nuclear beta-catenin stimulation,[3]; at 10 µM,0.1% (inactive)
same,nuclear beta-catenin stimulation,"[3]; stimulation, at 2 µM",0.2%
same,insulin secretion stimulation,[4],4.2% (inactive)
same,viability decrease,[5],0.2% (inactive)
same,tube area decrease,[6],6.5% (inactive)
same,GLP1 secretion stimulation,[7],4% (inactive)
same,inhibition of viability,[8],-3.5% (inactive)
same,viability decrease (inhibition),[9],42.3% (inactive)
same,viability decrease (inhibition),[10],25.6% (inactive)
same,red/green cell ratio (normalised),[11],1.13 (inactive)
same,normalised cell number,[11]; [15],1.15
same,normalised cell number,[11]; [16],1.29
same,fold change,[12]; [17],0.976 (inactive)
same,fold change,[12]; [18],0.64
same,cell count,[12]; [19],9410
same,cell count,[12]; [20],9640
same,z-score,[13]; [21],-0.122 (inactive)
same,z-score,[13]; [22],-0.0308
same,remaining NAD,[14],10 nM (inactive)
CC(C)COC(=O)c1ccc(N)cc1,nuclear beta-catenin stimulation,[3]; at 10 µM,0.2% (inactive)
same,nuclear beta-catenin stimulation,"[3]; stimulation, at 2 µM",0.4%
same,insulin secretion stimulation,[4],-1.9% (inactive)
same,viability decrease,[5],-5.95% (inactive)
same,tube area decrease,[6],0.5% (inactive)
same,GLP1 secretion stimulation,[7],0.9% (inactive)
same,inhibition of viability,[8],6.2% (inactive)
same,viability decrease (inhibition),[9],61.3% (active)
same,viability decrease (inhibition),[10],12.5% (inactive)
same,red/green cell ratio (normalised),[11],1.09 (inactive)
same,normalised cell number,[11]; [15],0.86
same,normalised cell number,[11]; [16],0.93
same,fold change,[12]; [17],0.964 (inactive)
same,fold change,[12]; [18],0.986
same,cell count,[12]; [19],8750
same,cell count,[12]; [20],9080
same,remaining NAD,[14],10 nM (inactive)
CC(C)(C)NCC(O)COc1cccc2c1CCC(=O)N2 (stereo not drawn),survival,[1],7.75 (inactive)
same,parasite load remaining,[2],126% (inactive) and 79.2% (inactive)
same,viability,[2],105% and 76.8%
same,nuclear beta-catenin stimulation,[3]; at 10 µM,0.7% (inactive)
same,nuclear beta-catenin stimulation,"[3]; stimulation, at 2 µM",1.8%
same,insulin secretion stimulation,[4],1.4% (inactive)
same,viability decrease,[5],-25.9% (inactive)
same,tube area decrease,[6],-2.9% (inactive)
same,GLP1 secretion stimulation,[7],1.2% (inactive)
same,inhibition of viability,[8],-1.83% (inactive)
same,viability decrease (inhibition),[9],-26.6% (inactive)
same,viability decrease (inhibition),[10],-8.8% (inactive)
same,red/green cell ratio (normalised),[11],1.13 (inactive)
same,normalised cell number,[11]; [15],1.2
same,normalised cell number,[11]; [16],1.36
same,fold change,[12]; [17],0.805 (inactive) and 0.903 (inactive)
same,fold change,[12]; [18],0.997 and 0.693
same,cell count,[12]; [19],8680 and 7910
same,cell count,[12]; [20],10800 and 8760
same,z-score,[13]; [21],-0.229 (inactive) and 0.6 (inactive)
same,z-score,[13]; [22],-0.22 and -0.0871
same,remaining NAD,[14],10 nM (inactive)
CCC1NC(=O)c2cc(S(N)(=O)=O)c(Cl)cc2N1 (stereo not drawn),survival,[1],5.17 (inactive)
same,parasite load remaining,[2],89.6% (inactive)
same,viability,[2],77.9%
same,nuclear beta-catenin stimulation,[3]; at 10 µM,1.2% (inactive)
same,nuclear beta-catenin stimulation,"[3]; stimulation, at 2 µM",2.9%
same,insulin secretion stimulation,[4],-1.7% (inactive)
same,viability decrease,[5],-8.4% (inactive)
same,tube area decrease,[6],2.1% (inactive)
same,GLP1 secretion stimulation,[7],8.6% (inactive)
same,inhibition of viability,[8],-5.7% (inactive)
same,viability decrease (inhibition),[9],-10.9% (active)
same,viability decrease (inhibition),[10],-14% (inactive)
same,red/green cell ratio (normalised),[11],0.98 (inactive)
same,normalised cell number,[11]; [15],1.22
same,normalised cell number,[11]; [16],1.2
same,fold change,[12]; [17],0.92 (inactive)
same,fold change,[12]; [18],0.404
same,cell count,[12]; [19],8110
same,cell count,[12]; [20],8810
same,z-score,[13]; [21],-1.3 (inactive)
same,z-score,[13]; [22],-1.37
same,remaining NAD,[14],10 nM (inactive)
CCOc1ccc(NC(=O)CC(C)O)cc1 (stereo not drawn),nuclear beta-catenin stimulation,[3]; at 10 µM,-2.6% (inactive)
same,nuclear beta-catenin stimulation,"[3]; stimulation, at 2 µM",0.2%
same,insulin secretion stimulation,[4],0.2% (inactive)
same,viability decrease,[5],-0.1% (inactive)
same,tube area decrease,[6],4.3% (inactive)
same,GLP1 secretion stimulation,[7],-3.3% (inactive)
same,inhibition of viability,[8],1.4% (inactive)
same,viability decrease (inhibition),[9],-2.6% (active)
same,viability decrease (inhibition),[10],-15.7% (inactive)
same,red/green cell ratio (normalised),[11],1.16 (inactive)
same,normalised cell number,[11]; [15],0.83
same,normalised cell number,[11]; [16],0.96
same,fold change,[12]; [17],0.956 (inactive)
same,fold change,[12]; [18],0.822
same,cell count,[12]; [19],9180
same,cell count,[12]; [20],9600
same,remaining NAD,[14],10 nM (inactive)
CCCCCCC[N+](CC)(CC)CCCCc1ccc(Cl)cc1,survival,[1],0.5 (inactive)
same,parasite load remaining,[2],34.3% (inactive) and 96.8% (inactive)
same,viability,[2],48.5% and 90.6%
same,nuclear beta-catenin stimulation,[3]; at 10 µM,1.5% (inactive)
same,nuclear beta-catenin stimulation,"[3]; stimulation, at 2 µM",0.5%
same,insulin secretion stimulation,[4],1% (inactive)
same,viability decrease,[5],95.1% (active)
same,tube area decrease,[6],83.4% (active)
same,GLP1 secretion stimulation,[7],7.2% (inactive)
same,inhibition of viability,[8],79.1% (active)
same,viability decrease (inhibition),[9],60.9% (active)
same,viability decrease (inhibition),[10],75.4% (active)
same,red/green cell ratio (normalised),[11],0.92 (inactive)
same,normalised cell number,[11]; [15],0.97
same,normalised cell number,[11]; [16],0.89
same,fold change,[12]; [17],0.718 (inactive)
same,fold change,[12]; [18],1.54
same,cell count,[12]; [19],6720
same,cell count,[12]; [20],9350
same,z-score,[13]; [21],-3 (inactive)
same,z-score,[13]; [22],-0.71
CN(C)CC/C=C1\c2ccccc2Sc2ccc(Cl)cc21,parasite load remaining,[2],79% (inactive) and 61.2% (inactive) and 17.9% (inactive)
same,viability,[2],83.4% and 97.6% and 84.5%
same,nuclear beta-catenin stimulation,[3]; at 10 µM,1.8% (inactive)
same,nuclear beta-catenin stimulation,"[3]; stimulation, at 2 µM",0.5%
same,insulin secretion stimulation,[4],20.8% (active)
same,viability decrease,[5],51.1% (active)
same,tube area decrease,[6],42.6% (active)
same,GLP1 secretion stimulation,[7],15.7% (inactive)
same,inhibition of viability,[8],94.8% (active)
same,viability decrease (inhibition),[9],127% (active)
same,viability decrease (inhibition),[10],98.6% (active)
same,red/green cell ratio (normalised),[11],1.04 (inactive)
same,normalised cell number,[11]; [15],1.11
same,normalised cell number,[11]; [16],1.16
same,fold change,[12]; [17],0.848 (inactive) and 0.855 (inactive)
same,fold change,[12]; [18],1.41 and 2.28
same,cell count,[12]; [19],6900 and 9070
same,cell count,[12]; [20],8140 and 10600
same,z-score,[13]; [21],0.287 (inactive)
same,z-score,[13]; [22],0.968
CC(=O)N(CC(O)CO)c1c(I)c(C(=O)NCCO)c(I)c(C(=O)NCC(O)CO)c1I (stereo not drawn),nuclear beta-catenin stimulation,[3]; at 10 µM,9.8% (inactive)
same,nuclear beta-catenin stimulation,"[3]; stimulation, at 2 µM",0.7%
same,insulin secretion stimulation,[4],0.3% (inactive)
same,viability decrease,[5],-3.3% (inactive)
same,tube area decrease,[6],1.4% (inactive)
same,GLP1 secretion stimulation,[7],2.4% (inactive)
same,inhibition of viability,[8],-3.1% (inactive)
same,viability decrease (inhibition),[9],-2.5% (active)
same,viability decrease (inhibition),[10],0.4% (inactive)
same,red/green cell ratio (normalised),[11],0.83 (inactive)
same,normalised cell number,[11]; [15],1.22
same,normalised cell number,[11]; [16],1.02
same,fold change,[12]; [17],0.937 (inactive)
same,fold change,[12]; [18],0.945
same,cell count,[12]; [19],9070
same,cell count,[12]; [20],9680
same,remaining NAD,[14],10 nM (inactive)
